This is an account of results in PubChem BioAssay (NCI).

The structures appear in SMILES notation. The panel holds about 83,000 compounds, 20% with a hit somewhere; the sample as a whole holds those more often.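 Plates (96-well) were seeded with cells, treated with compound at one concentration, and incubated for 48 hours before percent growth was determined.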 A number with no mark means an inactive call. Activity calls are given as the source filed them. How the source made its calls: active means growth percent below 10; inactive means the rest.

Among the test systems are T-47D breast; BT-549 breast; MDA-MB-435 melanoma; SW-620 colon; MCF7 breast; HCT-116 colon; HCC-2998 colon; KM12 colon.
Holding throughout (assay): NCI-60 one-dose screen, 48 h (100 = growth as untreated, 0 = no growth, -100 = all killed)
Holding throughout (settings): 10 µM unless noted

As for `Cc1cc(N2CCOCC2)nc(N(CCNc2ccnc3cc(Cl)ccc23)Cc2ccco2)n1`, the growth is -6.08% (active) in the test with T-47D breast; 30.2% with BT-549 breast; 26.6% with MDA-MB-435 melanoma; 50.5% in the test with SW-620 colon; 40.6% in the test with MCF7 breast; 14.5% with HCT-116 colon. Besides, the growth was 62.9% in the test with HCC-2998 colon and 44.8% in the test on KM12 colon.

For `CC(C)CNCC(O)COc1ccc(C(C)(C)c2ccc(OCC(O)CNCC(C)C)cc2)cc1` (stereo not drawn), the growth in the test with T-47D breast was -31.3% (active); with BT-549 breast it was 69.4%; in the test with MDA-MB-435 melanoma, 7.56% (active); with SW-620 colon, 1.07% (active); with MCF7 breast, 10.3%; in the test with HCT-116 colon, 0.347% (active). In addition, the growth is -24.5% (active) in the test with HCC-2998 colon and 37.1% in the test on KM12 colon.

As to `CC(=O)c1ccc2c(c1)C1C=CCC1[C@H](c1cc3c(cc1Br)OCO3)N2` (stereo partly drawn), the growth in the test on T-47D breast was 36.2%; in the test with BT-549 breast it was 44.6%; with MDA-MB-435 melanoma, -27.2% (active); in the test with SW-620 colon, 21.2%; in the test with MCF7 breast, 14.1%; in the test on HCT-116 colon, 14.9%. Also, the values for the growth with HCC-2998 colon and in the test with KM12 colon were 7.12% (active) and 17%, respectively.

Consider `O=C(Nc1cccc([N+](=O)[O-])c1)Nc1cccc([N+](=O)[O-])c1`, for which the growth with T-47D breast is 6.88% (active); in the test with BT-549 breast it was 50.5%; with MDA-MB-435 melanoma it was 63.1%; in the test on SW-620 colon, 45.4%; in the test on MCF7 breast, 20.7%; in the test with HCT-116 colon, 37.3%. Further, the growth in the test with HCC-2998 colon was 45.2%; with KM12 colon, 27.7%.

Turning to `O=C(Nc1cccc(-n2ccc3c(NC(=O)c4ccccc4)nccc32)c1)c1cccc(C(F)(F)F)c1`, the growth with T-47D breast was 55.8%; in the test on BT-549 breast, -6.35% (active); in the test on MDA-MB-435 melanoma, 1.38% (active); in the test on SW-620 colon it was 20.2%; in the test on MCF7 breast it was 19%; with HCT-116 colon it was 1.3% (active). Besides, the values for the growth with HCC-2998 colon and in the test with KM12 colon were 31.8% and -3.3% (active), respectively.

`CCn1cc(C(=O)O)c(=O)c2cc(F)c(N3CCN(CC(=O)Nc4ccc(C(C)=O)cc4)CC3)cc21`: the growth is 92% in the test on T-47D breast; 109% with BT-549 breast; 102% with MDA-MB-435 melanoma; 103% in the test with SW-620 colon; 99.1% in the test with MCF7 breast; 104% in the test on HCT-116 colon. Further, the values for the growth in the test with HCC-2998 colon and in the test on KM12 colon were 96.2% and 97.4%, respectively.

Consider `Nc1nc2ccc(CNc3ccc(C(=O)NC(CC(=O)O)C(=O)O)cc3)cc2c(=O)[nH]1` (stereo not drawn), for which the growth in the test with T-47D breast was 84.7%; with BT-549 breast it was 74.3%; in the test with MDA-MB-435 melanoma, 40.4%; in the test on SW-620 colon it was 31.8%; in the test with MCF7 breast it was 27.2%; in the test with HCT-116 colon, 16.8%. Moreover, the growth with HCC-2998 colon is 45.1%; with KM12 colon it was 29.8%.

Turning to `Cc1cn(-c2nc3c(c(NCc4ccccc4)n2)COCC3)c2cccc(C(N)=O)c12`, the growth in the test on T-47D breast was 62.7% [0.5 µM]; with BT-549 breast it was 89% [0.5 µM]; in the test with MDA-MB-435 melanoma it was 63.9% [0.5 µM]; in the test with SW-620 colon, 86.1% [0.5 µM]; with MCF7 breast it was 35.5% [0.5 µM]; in the test on HCT-116 colon it was 11.4% [0.5 µM]. Also, the growth in the test on HCC-2998 colon is 69.9% [0.5 µM]; in the test on KM12 colon, 63.2% [0.5 µM].

Turning to `Nc1ncnc2c1c(C(F)(F)F)cn2[C@@H]1O[C@H](CO)[C@@H](O)[C@H]1O`, the growth in the test on T-47D breast was -0.423% (active); in the test on BT-549 breast, -10.2% (active); with MDA-MB-435 melanoma, 12.3%; with SW-620 colon, 5.25% (active); with MCF7 breast it was 7.41% (active); with HCT-116 colon, 8.38% (active). In addition, the results for the growth in the test on HCC-2998 colon and with KM12 colon were 7.21% (active) and 4.05% (active), respectively.

Turning to `O=c1c2ccccc2sc2c(NCCCNCCO)nc3ccccc3c12`, the growth in the test on T-47D breast is 65.9%; in the test with BT-549 breast, 72.3%; with MDA-MB-435 melanoma, 5.01% (active); in the test on SW-620 colon, -62.4% (active); in the test with MCF7 breast it was -72.9% (active); with HCT-116 colon it was -57.5% (active). Also, the growth is -49.2% (active) with HCC-2998 colon and 6.31% (active) with KM12 colon.

As for `O=c1c2ccccc2sc2c(N3CCCC3)nc3ccccc3c12`, the growth with T-47D breast is 81.2%; in the test on BT-549 breast, 111%; in the test on MDA-MB-435 melanoma, 112%; in the test with SW-620 colon it was 95%; in the test on MCF7 breast it was 65.8%; in the test on HCT-116 colon, 78%. The growth is 107% in the test with HCC-2998 colon and 85.5% in the test on KM12 colon.

With `COc1cc(NC(C)CCCN2C(=O)c3ccccc3C2=O)c2nc(C)ccc2c1OC` (stereo not drawn), the growth is 95.1% in the test with T-47D breast; 103% in the test on BT-549 breast; 111% in the test with MDA-MB-435 melanoma; 97.3% in the test with SW-620 colon; 90.6% in the test with MCF7 breast; 85.4% in the test on HCT-116 colon. The figures for the growth with HCC-2998 colon and in the test on KM12 colon were 95.4% and 107%, respectively.

For the compound `O=C(Nc1ccc(-n2ccc3c(NC(=O)c4ccccc4)ncnc32)cc1)Nc1cccc(Cl)c1Cl`, the growth in the test with T-47D breast is 42.8%; with BT-549 breast, 49.2%; in the test with MDA-MB-435 melanoma, -4.29% (active); with SW-620 colon it was 11.5%; with MCF7 breast it was 2.07% (active); in the test with HCT-116 colon, -25.4% (active). For the same compound, the growth with HCC-2998 colon is 64.6%; in the test with KM12 colon, 20.7%.

For `N#Cc1c(N)nc(Cl)c(C#N)c1C(=O)c1ccccc1`, the growth was 42.4% in the test on T-47D breast; 24.9% in the test with BT-549 breast; 14.6% in the test with MDA-MB-435 melanoma; 43.3% with SW-620 colon; 18.9% in the test with MCF7 breast; 30.2% with HCT-116 colon. Further, the growth was 76.5% in the test on HCC-2998 colon and 28% with KM12 colon.

Regarding `O=S(=O)(O)c1ccc(F)cc1`, the growth was 98.7% in the test on T-47D breast; 101% with BT-549 breast; 108% in the test with MDA-MB-435 melanoma; 103% in the test on SW-620 colon; 97.8% in the test with MCF7 breast; 99% in the test on HCT-116 colon. Also, the growth is 105% in the test with HCC-2998 colon and 101% in the test with KM12 colon.

For the compound `O=C(Nc1ccc(-n2ccc3c(NC(=O)c4ccccc4)nccc32)cc1)Nc1ccc(Cl)c(Cl)c1`, the growth with T-47D breast is 20.7%; in the test with BT-549 breast it was 40.3%; in the test with MDA-MB-435 melanoma it was -58.9% (active); with SW-620 colon, -64.6% (active); in the test on MCF7 breast, -91.9% (active); in the test on HCT-116 colon, -94.5% (active). Also, the growth is -57.6% (active) in the test on HCC-2998 colon and -49.1% (active) in the test on KM12 colon.
